Source: PubChem
Only some compounds are listed: those with a hit (about 0.55% of all), similar ones and a draw of the others.
EPAC1 agonist – qHTS for Agonist of cAMP-regulated guanine nucleotide exchange factor 3 (EPAC1): primary screen; Rap guanine nucleotide exchange factor 3 (Homo sapiens), O95398; EPAC1 agonist qHTS, biochemical assay; response scale: 100% = response to 6.5 mM cAMP; Potency, µM (top dose mostly 154 µM), hits mostly activators; hit rate 0.073% among 360,000; also: nearly all actives have a fitted effect of over 60% in size
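Nucleotide exchange assay: 100 nM EPAC1 with 250 nM Rap1B loaded with BODIPY-GDP and 50 uM GDP, room temperature. Fluorescence (480/540 nm) read every 5 min for 30 min; signal change normalized to 6.5 mM cAMP as full agonist.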
USP1 inh – Inhibitors of USP1/UAF1: Primary Screen | hit rate 0.23% among 390,000 | Potency, µM (doses to about 57.1 µM), usual class: inhibitors | recombinant USP1/UAF1, Ub-Rhodamine cleavage fluorescence | Ubiquitin carboxyl-terminal hydrolase 1 (Homo sapiens), O94782 | AID 743255, 2014; also: nearly all actives have a fitted effect of over 60% in size
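High-throughput fluorogenic screen: 1nM USP1/UAF1 complex, Ub-Rho substrate 150nM final, 50mM HEPES pH 7.8 with 0.5mM EDTA, 0.1 mg/ml BSA, 1mM TCEP and 0.01% Tween-20.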
EPAC1 antag – qHTS for Antagonist of cAMP-regulated guanine nucleotide exchange factor 3 (EPAC1): primary screen; Potency, µM (highest dose often 115 µM), hits mostly inhibitors; hit rate 0.14% among 360,000; EPAC1 GEF assay, Rap1b-BODIPY-GDP exchange fluorescence; also: nearly all actives have a fitted effect of over 50% in size
EPAC2 agonist – qHTS for Agonist of cAMP-regulated guanine nucleotide exchange factor 4 (EPAC2): primary screen | Rap guanine nucleotide exchange factor 4 (Homo sapiens), Q8WZA2 | EPAC2 activation, biochemical qHTS; response scale: 100% = 6.5 mM cAMP response | Potency, µM (highest dose often 154 µM), hits mostly activators | hit rate 0.079% among 360,000; also: nearly all actives have a fitted effect of over 50% in size
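EPAC2 (100 nM) mixed with Rap1B loaded with BODIPY-GDP (250 nM) plus 50 uM unlabeled GDP; compounds pinned in, 5 min RT, then read every 5 min for 30 min (ex 480, em 540 nm). Normalized to cAMP control.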
EPAC2 antag – qHTS for Antagonist of cAMP-regulated guanine nucleotide exchange factor 2 (EPAC2): primary screen. Rap guanine nucleotide exchange factor 4 (Homo sapiens), Q8WZA2. EPAC2 GEF exchange of Rap1B-BODIPY-GDP, fluorescence. Potency, µM (series often up to 114 µM), actives largely listed as inhibitors. hit rate 0.18% among 360,000. AID 720708, 2013; also: nearly all actives have a fitted effect of over 45% in size
GLP1R cytotox – qHTS of GLP-1 Receptor Inverse Agonists: Cytotox Screen | Potency, µM (highest dose often 38.3 µM), most hits filed as inhibitors | hit rate 0.13% among 410,000 | AID 624418, 2012 | HEK293 cAMP-luciferase reporter cells, luminescence, 24 h;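 also: loss of luciferase light is scored as toxicity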
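Compound-treated cells are incubated 24 hr at 37 deg C under 5% CO2 after a 12 hour attachment period, then luciferase detection reagent is added and luminescence is measured following 12 min at room temperature; lowered signal indicates toxicity.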
Hits are given with their value; i = inactive; ? = inconclusive; nt = not tested or not shown. Calls follow the shape of the dose curve; as a rule, active = well fitted curve in the direction sought with a large enough effect; inconclusive = small, poorly fitted or top-dose-only effect, or another doubt; inactive = no such curve, though single readings can be large; an effect the other way counts as inactive or inconclusive.

SMILES | EPAC1 agonist | USP1 inh | EPAC1 antag | EPAC2 agonist | EPAC2 antag | GLP1R cytotox
O=C(NC1CC(=O)N(c2cccc(F)c2)C1)C1CC1 (centres undefined) | nt | ? | nt | nt | nt | i
O=C(Oc1ccc(-c2nnco2)cc1)N1CCOCC1 | i | i | i | i | i | i
Clc1ccc(/C=N/Nc2ncnc3nc[nH]c23)cc1 | i | i | i | i | i | i
O=C(CCS(=O)(=O)c1nc(-c2cccs2)cc(C(F)(F)F)n1)Nc1cc(Br)ccc1O | nt | i | nt | nt | nt | ?
CCOc1ccc(/C=C/C2=CC(C)(C)NC(=S)N2)cc1 | i | i | i | i | i | 5.6µM
COc1ccc(NS(=O)(=O)c2ccc3c(c2)[C@H]2C=CC[C@H]2[C@@H](c2ccc(C(=O)O)cc2)N3)cc1 | i | ? | ? | i | i | i
Cc1cc(C(=O)NCCc2ccc(Cl)cc2)c2c(C)nn(-c3ccccc3)c2n1 | nt | i | nt | nt | nt | i
O=C1CCC(=O)c2ccc3c4c(ccc1c24)CC3 | i | i | i | i | i | i
O=C1Cc2ccccc2C(=O)N1Cc1ccccc1 | i | 3.2µM | i | i | i | i
COCCNC(=S)N/N=C(\C)c1ccc2cc(OC)ccc2c1 | i | i | i | i | i | 3.16µM
Nc1nc(-c2ccccc2)c(CCCOc2ccc(NC(=O)CBr)cc2)c(=O)[nH]1 | i | i | i | i | i | 10µM
COc1cc(S(=O)(=O)Nc2ccccc2C)ccc1Cl | i | i | i | i | 28µM | i
COc1ccccc1N1CCN(C(=O)c2nc(SC)ncc2Cl)CC1 | nt | i | nt | nt | nt | ?
O=C1c2cccc3c(O)ccc(c23)C(=O)N1Cc1ccccc1 | 100µM | 6.3µM | i | 89µM | i | i
Brc1cc2c(cc1CSc1ncccn1)OCO2 | i | ? | i | i | 35µM | i
COc1ccccc1/C=C/C=C1\Oc2c(ccc(O)c2CN(C)C)C1=O | ? | 25.1µM | i | ? | i | i
COc1ccc(NC(=S)NNc2ccc([N+](=O)[O-])cc2S(=O)(=O)Nc2ccc(C)cc2C)cc1 | i | i | i | i | i | ?
Cc1ccc(-c2cn(-c3cccc(Cl)c3)c(S(=O)(=O)CC(=O)Nc3ccccc3F)n2)cc1 | nt | i | nt | nt | nt | i
Cc1ccc(NC(=O)c2ccc([N+](=O)[O-])o2)c(C)c1 | i | i | ? | i | i | i
COc1cc(OC)c(NC(=O)Cc2c(C(=O)O)c(C)cn2C)cc1Cl | nt | i | nt | nt | nt | i
Cc1cc(C)c2sc(N(CCCN(C)C)C(=O)c3ccc(S(=O)(=O)N(C)C4CCCCC4)cc3)nc2c1 | 45µM | i | i | i | i | ?
O=C1NC(=S)S/C1=C\c1coc2ccc(O)cc2c1=O | i | i | 56µM | i | 35µM | i
O=S(=O)(O)c1ccc(NN=Cc2ccccc2O)cc1 | i | i | i | i | 22µM | i
CCOc1ccc(/C=N/Nc2nc(C)cs2)c(O)c1 | i | i | i | i | i | 3.16µM
CCc1ccccc1NC(=O)c1cc2c(Cl)nc3ccccc3c2s1 | nt | ? | nt | nt | nt | i
SMILES | EPAC1 agonist | USP1 inh | EPAC1 antag | EPAC2 agonist | EPAC2 antag | GLP1R cytotox
N#CC(c1ccc(Cl)cc1)c1ccc2c(C(F)(F)F)cc(C(F)(F)F)nc2n1 (centres undefined) | i | i | i | i | i | 7.94µM
CC(NC1=CC(=O)c2cccnc2C1=O)C(O)c1ccccc1 (centres undefined) | i | 5.62µM | ? | i | ? | 11.2µM
O=C(O)c1ccc(N/N=C/c2c(F)cccc2Cl)cc1 | i | i | i | i | 39.8µM | i
Cc1ccc(S(=O)(=O)c2ccc([N+](=O)[O-])o2)cc1 | i | i | i | i | i | 5.6µM
O=C1NC(=S)SC1=Cc1cc(Br)ccc1O | i | i | 56µM | i | 79µM | ?
C[C@@H]1CC=C[C@@H]2[C@H]1C(=O)N(Cc1ccccc1)[C@H]2c1ccccc1Br | i | i | i | i | 25µM | i
Nc1nnc(CC(=O)N/N=C/c2cccc([N+](=O)[O-])c2)s1 | i | i | i | i | i | i
Cc1ccc[n+](-c2nc([O-])sc2C=O)c1 | ? | 28.2µM | i | ? | i | i
CN1CCN(Cc2c(O)ccc3occ(C(=O)c4ccccc4)c23)CC1 | i | i | i | i | i | 3.2µM
CCOc1ccccc1NC(=O)CSc1cn(CC(=O)N2CCCCCC2)c2ccccc12 | nt | i | nt | nt | nt | i
CCOC(=O)/C(=C/c1ccc(OC(=O)c2ccccc2)cc1)C(C)=O | i | i | i | i | i | i
CCOC(=O)N(C)c1c(CC)nc2c(OCc3ccc(C(F)(F)F)cc3)cccn12 | i | nt | ? | i | 35µM | i
COc1ccc(C[C@@H]2OC3(C=CC(=O)C=C3)O[C@H]2Cc2ccc(OC)cc2)cc1 | i | i | i | i | i | 4.5µM
CC(C)N1CCc2c(sc(NC(=O)c3ccc(S(=O)(=O)N4CCOCC4)cc3)c2C#N)C1 | i | ? | i | 100µM | i | i
CCCN(C(=O)c1cc(S(=O)(=O)N2CCc3ccccc32)cn1C)c1ccc(OCC)cc1 | nt | i | nt | nt | nt | i
CCC(=O)OC1(C)C(=O)C=C2C=C(c3ccc(C#N)cc3)OC=C2C1=O (centres undefined) | i | ? | i | i | i | i
N#Cc1c(SCC(=O)Nc2ccc(C(F)(F)F)cc2)sc2c(O)cc(=O)[nH]c12 | i | i | i | i | i | i
N#Cc1c(SCC(=O)Nc2nncs2)sc2c(O)cc(=O)[nH]c12 | i | i | 89µM | i | i | i
Nc1ccc(N2CCCCC2)c2nonc12 | i | 4.47µM | 10µM | i | ? | i
Cn1c(SCc2nc3ccccc3[nH]2)nnc1-c1cccs1 | i | i | i | i | i | i
CCOc1ccc2oc(C(=O)N(C)CC(=O)Nc3ccc(OCC)c(OCC)c3)c(C)c2c1 | 56µM | i | i | i | i | i
CC1CN(C(=O)CCC(=O)Nc2cc(F)ccc2F)c2ccccc2S1 (centres undefined) | nt | i | nt | nt | nt | i
Cc1ccc(NS(=O)(=O)c2cc([N+](=O)[O-])ccc2NNC(=S)Nc2cccc(Cl)c2)c(C)c1 | i | ? | 50µM | i | 50µM | ?
Cc1ccc(S(=O)(=O)Nc2ccccc2-c2ccccc2NS(=O)(=O)c2ccc(C)cc2)cc1 | i | i | i | i | i | i
O=C1Cc2ccccc2C(=O)N1c1ccccc1 | i | ? | i | i | i | i
